Holding throughout (assay): DAPPL (digital affinity profiling via proximity ligation, sequencing); 10 mM Tris-HCl pH 7.5, 50 mM NaCl, 1 mM DTT, 4% glycerol, room temperature, 30 min; GST-TFs on glutathione beads, 16-mer random dsDNA library, 0.1% formaldehyde crosslink after washing; high values mean tight binding
Common to all, as to conditions: protein: recombinant; tags: N-terminal GST; dsDNA, one strand shown

One assay concerns the target T1, FLI1 (Homo sapiens, UniProt Q01543 1-452).
T1 sequence: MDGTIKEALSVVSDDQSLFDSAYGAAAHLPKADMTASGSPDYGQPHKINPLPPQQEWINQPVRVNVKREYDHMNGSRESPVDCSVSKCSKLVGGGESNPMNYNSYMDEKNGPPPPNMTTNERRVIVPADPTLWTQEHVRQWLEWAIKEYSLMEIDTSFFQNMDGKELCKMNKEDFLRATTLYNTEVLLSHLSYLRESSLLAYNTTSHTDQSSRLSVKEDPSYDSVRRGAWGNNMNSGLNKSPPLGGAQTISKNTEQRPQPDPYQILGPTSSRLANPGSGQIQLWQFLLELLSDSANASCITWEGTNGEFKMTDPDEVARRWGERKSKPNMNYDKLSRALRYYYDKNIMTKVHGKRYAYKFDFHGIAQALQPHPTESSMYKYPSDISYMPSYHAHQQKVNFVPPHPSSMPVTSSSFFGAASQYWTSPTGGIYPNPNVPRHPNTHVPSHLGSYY
A digest of the protocol:
(§1)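 Pools of DNA-barcoded human transcription factors, expressed in yeast as GST fusions on glutathione beads and combined with a tag-only sample, were incubated with 200 nmole of a 16-mer random double-stranded DNA library. Incubation took 30 min at room temperature in Tris/NaCl/DTT/glycerol buffer and was followed by washing, 0.1% formaldehyde crosslinking, proximity ligation (BsaI/T4 ligase, 1 h, 37 °C), PCR amplification and sequencing on an Illumina NextSeq500. Binding signal is the ratio of a hexamer's read frequency for a factor to its frequency for the tag-only sample.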

The next assay deals with T2, ELK1 (Homo sapiens, UniProt P19419 1-428).
T2 sequence: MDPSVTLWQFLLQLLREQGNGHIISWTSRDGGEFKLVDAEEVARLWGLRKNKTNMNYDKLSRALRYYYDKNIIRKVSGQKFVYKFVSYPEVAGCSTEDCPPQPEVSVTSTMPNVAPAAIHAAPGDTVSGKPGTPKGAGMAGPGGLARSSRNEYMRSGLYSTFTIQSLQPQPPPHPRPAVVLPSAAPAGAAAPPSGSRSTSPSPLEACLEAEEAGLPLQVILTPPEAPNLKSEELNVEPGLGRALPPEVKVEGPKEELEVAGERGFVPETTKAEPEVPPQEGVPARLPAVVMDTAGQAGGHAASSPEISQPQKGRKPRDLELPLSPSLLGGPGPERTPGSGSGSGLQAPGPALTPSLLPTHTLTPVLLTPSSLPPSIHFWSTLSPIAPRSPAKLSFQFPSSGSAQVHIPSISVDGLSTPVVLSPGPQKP
The procedure, abridged: as §1

The target in the next assay is T3, ERG (Homo sapiens, UniProt P11308 1-479).
T3 sequence: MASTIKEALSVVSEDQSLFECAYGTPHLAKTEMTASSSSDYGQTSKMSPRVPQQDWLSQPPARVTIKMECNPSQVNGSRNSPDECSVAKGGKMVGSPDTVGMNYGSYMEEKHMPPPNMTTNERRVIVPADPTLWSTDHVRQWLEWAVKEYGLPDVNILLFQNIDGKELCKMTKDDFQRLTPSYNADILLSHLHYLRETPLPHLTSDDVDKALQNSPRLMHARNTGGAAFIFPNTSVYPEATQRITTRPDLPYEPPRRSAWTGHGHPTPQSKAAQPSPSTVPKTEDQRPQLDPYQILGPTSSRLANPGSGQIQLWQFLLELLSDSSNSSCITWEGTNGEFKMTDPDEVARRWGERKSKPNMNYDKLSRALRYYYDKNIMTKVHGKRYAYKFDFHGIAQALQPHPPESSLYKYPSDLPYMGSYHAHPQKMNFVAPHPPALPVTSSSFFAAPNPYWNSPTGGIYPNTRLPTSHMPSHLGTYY
The procedure, abridged: as §1

The target in the next assay is T4, EHF (Homo sapiens, UniProt Q9NZC4 1-300).
T4 sequence: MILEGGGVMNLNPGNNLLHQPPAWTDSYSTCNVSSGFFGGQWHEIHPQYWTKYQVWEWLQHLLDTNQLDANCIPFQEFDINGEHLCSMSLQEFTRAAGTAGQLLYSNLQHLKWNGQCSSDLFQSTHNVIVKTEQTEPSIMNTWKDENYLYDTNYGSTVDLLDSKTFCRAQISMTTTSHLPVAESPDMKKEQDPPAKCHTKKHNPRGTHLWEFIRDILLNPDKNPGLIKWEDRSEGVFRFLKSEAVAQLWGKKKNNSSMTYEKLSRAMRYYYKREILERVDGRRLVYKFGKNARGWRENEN
A digest of the protocol:
as §1

A further assay has as its target SPI1 (Homo sapiens, UniProt P17947 1-270). The procedure, abridged:
as §1

The next assay has as its target SPIB (Homo sapiens, UniProt Q01892 1-262). The procedure, abridged: as §1
In another assay the target is ETV5 (Homo sapiens, UniProt P41161 1-510). A digest of the protocol:
as §1

For the next assay, the target named is T5, SPIC (Homo sapiens, UniProt Q8N5J4 1-248).
T5 sequence: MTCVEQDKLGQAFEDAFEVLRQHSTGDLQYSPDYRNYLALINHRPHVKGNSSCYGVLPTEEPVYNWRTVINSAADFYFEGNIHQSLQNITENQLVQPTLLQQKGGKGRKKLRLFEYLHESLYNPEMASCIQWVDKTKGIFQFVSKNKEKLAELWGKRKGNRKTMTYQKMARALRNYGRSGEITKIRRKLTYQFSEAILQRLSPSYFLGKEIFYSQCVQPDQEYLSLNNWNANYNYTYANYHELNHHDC
A digest of the protocol: as §1

In another assay the target is ELF4 (Homo sapiens, UniProt Q99607 1-663). The procedure, abridged: as §1
ELF4, sequence (Q99607 whole entry): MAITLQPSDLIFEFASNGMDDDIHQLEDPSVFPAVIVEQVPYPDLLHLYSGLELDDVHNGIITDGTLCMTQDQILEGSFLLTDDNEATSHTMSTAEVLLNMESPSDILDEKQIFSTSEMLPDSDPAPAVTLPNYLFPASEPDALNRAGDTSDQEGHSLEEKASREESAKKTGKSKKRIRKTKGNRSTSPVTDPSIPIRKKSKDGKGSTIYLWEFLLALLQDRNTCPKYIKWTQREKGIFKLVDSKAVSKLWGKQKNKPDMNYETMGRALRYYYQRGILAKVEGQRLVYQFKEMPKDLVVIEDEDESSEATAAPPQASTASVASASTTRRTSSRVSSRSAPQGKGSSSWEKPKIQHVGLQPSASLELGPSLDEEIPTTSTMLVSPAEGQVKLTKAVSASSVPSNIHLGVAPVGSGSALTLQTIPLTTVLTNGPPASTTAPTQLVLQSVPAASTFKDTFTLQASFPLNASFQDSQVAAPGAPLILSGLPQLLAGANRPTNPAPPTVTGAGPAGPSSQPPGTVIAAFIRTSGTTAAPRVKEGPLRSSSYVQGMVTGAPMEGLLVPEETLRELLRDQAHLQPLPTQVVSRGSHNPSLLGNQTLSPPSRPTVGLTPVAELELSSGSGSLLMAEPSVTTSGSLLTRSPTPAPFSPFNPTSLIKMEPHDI
The next assay deals with ETV1 (Homo sapiens, UniProt P50549 1-477). A digest of the protocol:
as §1

A further assay addresses T6, ETS2 (Homo sapiens, UniProt P15036 1-469).
T6 sequence: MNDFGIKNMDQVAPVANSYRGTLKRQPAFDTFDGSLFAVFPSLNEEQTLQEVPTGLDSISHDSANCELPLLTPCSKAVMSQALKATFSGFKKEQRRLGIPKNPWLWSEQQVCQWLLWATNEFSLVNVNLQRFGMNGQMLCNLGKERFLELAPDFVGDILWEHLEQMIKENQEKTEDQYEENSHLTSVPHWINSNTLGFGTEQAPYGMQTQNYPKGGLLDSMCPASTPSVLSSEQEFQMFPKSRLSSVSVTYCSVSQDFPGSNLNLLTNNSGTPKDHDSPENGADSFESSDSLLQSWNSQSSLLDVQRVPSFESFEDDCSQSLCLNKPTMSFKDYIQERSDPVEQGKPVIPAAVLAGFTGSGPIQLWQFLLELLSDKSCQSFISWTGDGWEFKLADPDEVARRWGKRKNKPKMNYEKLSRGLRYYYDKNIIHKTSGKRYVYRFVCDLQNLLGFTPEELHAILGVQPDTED
A digest of the protocol:
as §1

Another assay deals with T7, SPDEF (Homo sapiens, UniProt O95238 1-335).
T7 sequence: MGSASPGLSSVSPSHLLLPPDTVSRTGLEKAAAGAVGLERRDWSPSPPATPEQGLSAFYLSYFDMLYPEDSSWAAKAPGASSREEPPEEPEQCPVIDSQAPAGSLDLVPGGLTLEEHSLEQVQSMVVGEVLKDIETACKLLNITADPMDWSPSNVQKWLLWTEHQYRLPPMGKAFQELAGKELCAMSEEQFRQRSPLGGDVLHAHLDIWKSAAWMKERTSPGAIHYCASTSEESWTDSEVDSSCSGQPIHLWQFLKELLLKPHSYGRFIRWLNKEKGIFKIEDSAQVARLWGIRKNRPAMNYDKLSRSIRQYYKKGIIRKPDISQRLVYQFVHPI
The procedure, abridged: as §1

The next assay has as its target T8, ELF5 (Homo sapiens, UniProt Q9UKW6-2 1-255).
T8 sequence: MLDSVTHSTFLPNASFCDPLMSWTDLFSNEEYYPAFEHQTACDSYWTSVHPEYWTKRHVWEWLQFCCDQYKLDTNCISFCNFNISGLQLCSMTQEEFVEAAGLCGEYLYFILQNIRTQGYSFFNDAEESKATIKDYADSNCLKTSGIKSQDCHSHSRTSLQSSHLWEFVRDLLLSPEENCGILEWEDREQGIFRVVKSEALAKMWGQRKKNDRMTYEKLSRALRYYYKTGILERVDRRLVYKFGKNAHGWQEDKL
A digest of the protocol:
as §1

The next assay has as its target T9, ETV3 (Homo sapiens, UniProt P41162-2 1-143).
T9 sequence: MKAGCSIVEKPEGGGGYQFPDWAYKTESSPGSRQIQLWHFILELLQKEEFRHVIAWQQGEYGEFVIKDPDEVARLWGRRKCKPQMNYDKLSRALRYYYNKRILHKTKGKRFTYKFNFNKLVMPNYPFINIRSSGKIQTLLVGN
The procedure, abridged: as §1

The target in the next assay is ETV6 (Homo sapiens, UniProt P41212 1-452). A digest of the protocol: as §1
ETV6, sequence (P41212 whole entry): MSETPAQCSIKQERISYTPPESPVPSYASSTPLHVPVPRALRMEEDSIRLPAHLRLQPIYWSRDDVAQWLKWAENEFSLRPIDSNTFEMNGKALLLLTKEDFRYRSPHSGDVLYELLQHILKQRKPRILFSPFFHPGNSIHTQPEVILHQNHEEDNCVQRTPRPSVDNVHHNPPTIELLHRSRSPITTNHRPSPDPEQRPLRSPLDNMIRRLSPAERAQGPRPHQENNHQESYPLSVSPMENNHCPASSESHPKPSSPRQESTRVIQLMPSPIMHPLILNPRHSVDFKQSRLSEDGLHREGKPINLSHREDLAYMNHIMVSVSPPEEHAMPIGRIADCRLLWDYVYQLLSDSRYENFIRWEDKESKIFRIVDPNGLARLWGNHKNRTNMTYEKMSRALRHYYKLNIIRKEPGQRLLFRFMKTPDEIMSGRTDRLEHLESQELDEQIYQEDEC

The values below come from article PMC7862700, “An all-to-all approach to the identification of sequence-specific readers for epigenetic DNA modifications on cytosine”.

ETV1, sequence (P50549 whole entry): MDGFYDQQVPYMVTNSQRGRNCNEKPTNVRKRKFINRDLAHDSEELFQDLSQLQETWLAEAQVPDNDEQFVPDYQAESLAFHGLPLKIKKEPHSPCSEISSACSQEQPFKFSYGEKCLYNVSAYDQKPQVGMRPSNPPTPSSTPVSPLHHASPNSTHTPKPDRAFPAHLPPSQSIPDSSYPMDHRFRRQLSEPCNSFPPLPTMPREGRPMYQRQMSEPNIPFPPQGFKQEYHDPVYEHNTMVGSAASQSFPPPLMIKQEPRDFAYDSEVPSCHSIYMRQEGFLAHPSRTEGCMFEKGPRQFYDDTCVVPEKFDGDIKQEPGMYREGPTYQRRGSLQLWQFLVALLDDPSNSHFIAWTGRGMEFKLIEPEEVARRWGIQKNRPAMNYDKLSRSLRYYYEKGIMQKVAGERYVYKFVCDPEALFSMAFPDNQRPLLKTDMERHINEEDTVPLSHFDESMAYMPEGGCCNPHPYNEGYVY
SPIB, sequence (Q01892 whole entry): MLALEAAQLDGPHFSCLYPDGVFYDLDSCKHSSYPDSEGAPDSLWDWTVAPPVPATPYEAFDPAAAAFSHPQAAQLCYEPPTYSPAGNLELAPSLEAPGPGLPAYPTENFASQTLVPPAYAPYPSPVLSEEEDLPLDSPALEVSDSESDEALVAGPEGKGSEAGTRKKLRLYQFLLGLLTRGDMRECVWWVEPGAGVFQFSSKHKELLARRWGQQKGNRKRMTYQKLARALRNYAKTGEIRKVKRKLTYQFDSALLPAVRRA
ETV5, sequence (P41161 whole entry): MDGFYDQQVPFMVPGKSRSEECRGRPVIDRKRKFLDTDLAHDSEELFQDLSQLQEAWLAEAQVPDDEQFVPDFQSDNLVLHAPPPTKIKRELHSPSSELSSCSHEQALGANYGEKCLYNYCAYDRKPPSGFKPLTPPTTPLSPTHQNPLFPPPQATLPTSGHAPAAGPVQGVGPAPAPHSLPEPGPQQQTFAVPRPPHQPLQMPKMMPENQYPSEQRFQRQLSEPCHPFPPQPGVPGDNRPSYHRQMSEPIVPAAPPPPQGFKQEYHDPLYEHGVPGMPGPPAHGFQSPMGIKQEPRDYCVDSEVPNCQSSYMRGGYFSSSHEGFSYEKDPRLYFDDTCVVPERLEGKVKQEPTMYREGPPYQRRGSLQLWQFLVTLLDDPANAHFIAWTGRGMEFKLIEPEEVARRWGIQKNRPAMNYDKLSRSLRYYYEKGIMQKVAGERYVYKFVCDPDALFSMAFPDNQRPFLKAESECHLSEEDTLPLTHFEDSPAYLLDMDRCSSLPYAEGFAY

Consider AGGAAC, for which the binding signal in the assay with FLI1 was 1.03 fold enrichment (6-mer frequency, TF over GST control); in the assay with ELK1 it was 1.08 fold enrichment (6-mer frequency, TF over GST control); with ERG it was 1.05 fold enrichment (6-mer frequency, TF over GST control); with EHF, 1.06 fold enrichment (6-mer frequency, TF over GST control); in the assay with SPI1, 1.45 fold enrichment (6-mer frequency, TF over GST control); in the assay with SPIB, 1.11 fold enrichment (6-mer frequency, TF over GST control). Moreover, the binding signal is 1.1 fold enrichment (6-mer frequency, TF over GST control) with ETV5; 1.23 fold enrichment (6-mer frequency, TF over GST control) in the assay with SPIC; 1 fold enrichment (6-mer frequency, TF over GST control) in the assay with ELF4; 1.04 fold enrichment (6-mer frequency, TF over GST control) in the assay with ETV1; 1.08 fold enrichment (6-mer frequency, TF over GST control) with ETS2; 1.05 fold enrichment (6-mer frequency, TF over GST control) in the assay with SPDEF. Also, the binding signal was 1.28 fold enrichment (6-mer frequency, TF over GST control) with ELF5; 1.05 fold enrichment (6-mer frequency, TF over GST control) with ETV3; 1.04 fold enrichment (6-mer frequency, TF over GST control) in the assay with ETV6.
